The record followed here is PubChem BioAssay (Tox21).

Records with an inconclusive call do not appear. Where a call stands in place of a potency, no number is given. Values without a mark were called inactive. Active and inactive are the calls of the source. Unless noted, calls follow the shape of the dose curve; as a rule, active = well fitted cell-killing curve with a large enough effect in the repeat runs; inconclusive = weak or mixed curves; inactive = no such curve, though single readings can be large or run the other way.

The first assay can be described thus: qHTS assay for small molecule activators of the heat shock response signaling pathway (AID 743210; active = well fitted activation curve with a large enough effect in the signal ratio in the repeat runs, with a control signal flat, not every such curve was filed as active; the % refers to the signal ratio). The note with it: HeLa HSE-bla reporter, beta-lactamase ratio, 5 h; series mostly up to 62.6 µM; activation: at the top concentration. The procedure, abridged: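 HSE-bla HeLa cells (beta-lactamase reporter under heat shock response elements) were exposed to compounds for 5 h at 37 C, then loaded with LiveBLAzer B/G FRET substrate for 2.5 h at room temperature before fluorescence reading.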
On to `CCCCNC(=O)NS(=O)(=O)c1ccc(N)cc1`, for which the outcome was inactive.
In the case of `CCCCCCCCCCCCCCCCCC(=O)OCC(O)CO` (stereo not given), the result was inactive.
On the same count and under the same terms, in the case of `COCC(C)N` (stereo not given) it was “inactive”; in that of `CCCCCCCCCCCCCC(=O)OC(C)C`, “inactive”.
On the same count and under the same terms, in the case of `N[C@@H](Cc1c[nH]c2ccccc12)C(=O)O` it was “inactive”; in that of `CCCCC/C(C=O)=C\c1ccccc1`, “inactive”; in that of `C=CCOC(=O)CC(C)C`, “inactive”.
The same measure, in the same setting: under `CC(=O)c1ccc(S(=O)(=O)NC(=O)NC2CCCCC2)cc1` stands “inactive”.
For `COC(=O)c1ccc(O)cc1`, the result was inactive.
On to `Oc1cccc(O)c1`, for which the outcome was inactive.
On the same count and under the same terms, under `COc1ccccc1O` stands “inactive”; under `CC(C)CC(C)CC(O)CC(C)C` (stereo not given), “inactive”.
The same measure, in the same setting: under `NC(=O)N1c2ccccc2C=Cc2ccccc21` stands “inactive”.
Still for that read-out and setting: under `O=C1CCCCCN1` stands “inactive”.
`O=c1c(-c2ccc(O)cc2)coc2cc(O)cc(O)c12`: the result was inactive.
Same read-out and setting: under `O=C(O)Cc1cccc2ccccc12` stands “inactive”; under `COc1cc(O)c(C(=O)c2ccccc2)cc1S(=O)(=O)O`, “inactive”; under `CCCCOCCOCCOC(C)=O`, “inactive”.
On the same count and under the same terms, in the case of `Cn1cnc2c1c(=O)[nH]c(=O)n2C` it was “inactive”; in that of `COCCOCCOC`, “inactive”; in that of `CCOC(=O)C(C)(C)Oc1ccc(Cl)cc1`, “inactive”.
Same read-out and setting: in the case of `CC(O)COc1ccccc1` (stereo not given) it was “inactive”; in that of `Cc1cccc(C)c1O`, “inactive”.
`COC(=O)c1ccc(C=O)cc1`: the outcome was inactive.
Still for that read-out and setting: in the case of `Cc1ccc(O)c(-n2nc3ccccc3n2)c1` it was “inactive”; in that of `Cc1cccc2ccccc12`, “inactive”.
Still for that read-out and setting: in the case of `CC(=O)CCC(C)C` it was “inactive”.
On the same count and under the same terms, under `O=[N+]([O-])c1ccc(O)cc1` stands “inactive”; under `CCCCCCCCOc1ccc(C(=O)c2ccccc2)c(O)c1`, “inactive”.
Turning to `Cc1c(N(C)CS(=O)(=O)O)c(=O)n(-c2ccccc2)n1C`, the outcome was inactive.

A short description of another assay: qHTS assay to identify small molecule agonists of the peroxisome proliferator-activated receptor delta (PPARd) signaling pathway - cell viability counter screen (AID 743211). Also: nearly all actives have a fitted effect of over 55% in size. The settings on record: PPARd-bla HEK293H viability, CellTiter-Glo luminescence, 17 h; series mostly up to 62.6 µM; activity change, negative = cytotoxicity: at the top concentration. The method in brief: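 PPARd-bla HEK293H cells (UAS-beta-lactamase reporter) were treated with compounds for 17 h at 37 C. Viability was then read in the same wells by CellTiter-Glo luminescence after 30 min at room temperature.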
Regarding `CCCCNC(=O)NS(=O)(=O)c1ccc(N)cc1`, the Potency entry was “inactive”.
For the compound `CCCCCCCCCCCCCCCCCC(=O)OCC(O)CO` (stereo not given), the Potency result was “inactive”.
Same read-out and setting: in the case of `COCC(C)N` (stereo not given) it was “inactive”; in that of `CCCCCCCCCCCCCC(=O)OC(C)C`, “inactive”; in that of `N[C@@H](Cc1c[nH]c2ccccc12)C(=O)O`, “inactive”.
On to `CCCCC/C(C=O)=C\c1ccccc1`, for which the Potency result is “inactive”.
Turning to `C=CCOC(=O)CC(C)C`, the Potency result was “inactive”.
Consider `CC(=O)c1ccc(S(=O)(=O)NC(=O)NC2CCCCC2)cc1`, for which the Potency entry was “inactive”.
Still for that read-out and setting: under `COC(=O)c1ccc(O)cc1` stands “inactive”; under `Oc1cccc(O)c1`, “inactive”.
In the case of `COc1ccccc1O`, the Potency entry was “inactive”.
The same measure, in the same setting: in the case of `CC(C)CC(C)CC(O)CC(C)C` (stereo not given) it was “inactive”; in that of `NC(=O)N1c2ccccc2C=Cc2ccccc21`, “inactive”.
The same measure, in the same setting: under `O=C1CCCCCN1` stands “inactive”; under `O=c1c(-c2ccc(O)cc2)coc2cc(O)cc(O)c12`, “inactive”.
On the same count and under the same terms, in the case of `O=C(O)Cc1cccc2ccccc12` it was “inactive”; in that of `COc1cc(O)c(C(=O)c2ccccc2)cc1S(=O)(=O)O`, “inactive”.
On to `CCCCOCCOCCOC(C)=O`, for which the Potency entry is “inactive”.
`Cn1cnc2c1c(=O)[nH]c(=O)n2C`: the “activity change, negative = cytotoxicity” value is 4.18% [at 29.1 µM].
For `COCCOCCOC`, the Potency result is “inactive”.
Regarding `CCOC(=O)C(C)(C)Oc1ccc(Cl)cc1`, the Potency result is “inactive”.
`CC(O)COc1ccccc1` (stereo not given): the Potency entry was “inactive”.
In the case of `Cc1cccc(C)c1O`, the Potency entry is “inactive”.
Same read-out and setting: under `COC(=O)c1ccc(C=O)cc1` stands “inactive”; under `Cc1ccc(O)c(-n2nc3ccccc3n2)c1`, “inactive”.
With `Cc1cccc2ccccc12`, the Potency entry was “inactive”.
Same read-out and setting: in the case of `CC(=O)CCC(C)C` it was “inactive”.
On to `O=[N+]([O-])c1ccc(O)cc1`, for which the Potency entry is “inactive”.
Turning to `CCCCCCCCOc1ccc(C(=O)c2ccccc2)c(O)c1`, the Potency result is “inactive”.
Regarding `Cc1c(N(C)CS(=O)(=O)O)c(=O)n(-c2ccccc2)n1C`, the Potency entry was “inactive”.
